Data: PubChem BioAssay AID1159580 (chemical genetic matrix, 2015)
“And” between values parts separate entries of the source, which are not always exact repeats. Equal values may be shown once. Screen size: about 5,500 compounds; about 2,000 (36%) were called active. Not shown: some 18% with an inconclusive outcome. Rule as the data show it: active = normalized growth mostly below about 0.91 (no sharp cut-off); inconclusive = no clear call, values can overlap the other calls; inactive = mostly above about 0.92. Some of the results follow.

Assay: chemical genetic growth profiling, strain panel (AID 1159580);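 also: tested at 20 µM; growth read once vehicle control cultures reached saturation at 30 °C; 1 = growth at the plate median or of vehicle wells; lower values mean less growth of the strain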
Conditions: S. cerevisiae deletion strains, growth OD

Measured: normalized growth

O=C(O)[C@H](O)[C@@](O)(Cc1ccc(O)cc1)C(=O)O
inactive: locus YAL013W, strain DEP1, active compounds read low 1.04 | locus YAL021C, strain ccr4, active compounds read low 1 | locus YAL026C, strain drs2, active compounds read low 1 | locus YAL030W, strain snc1, active compounds read low 1.01 | locus YBL061C, strain skt5, active compounds read low 1.01 | locus YBR009C, strain hhf1, active compounds read low 1.01 | locus YBR021W, strain FUR4, active compounds read low 1.02 | locus YBR023C, strain chs3, active compounds read low 1.02 | locus YBR171W, strain sec66, active compounds read low 1.02 | locus YBR229C, strain ROT2, active compounds read low 1.02 | locus YBR231C, strain swc5, active compounds read low 1.01 | locus YBR279W, strain paf1, active compounds read low 1.01 | locus YCL011C, strain gbp2, active compounds read low 1.01 | locus YCL016C, strain dcc1, active compounds read low 1.02 | locus YCL029C, strain bik1, active compounds read low 1.02 | locus YCL061C, strain MRC1, active compounds read low 1.02 | locus YCL069W, strain vba3, active compounds read low 1 | locus YCR088W, strain abp1, active compounds read low 1.01 | locus YDL005C, strain med2, active compounds read low 0.996 | locus YDL035C, strain GPR1, active compounds read low 1.06 | locus YDL040C, strain nat1, active compounds read low 1 | locus YDL074C, strain BRE1, active compounds read low 1.06 | locus YDL101C, strain DUN1, active compounds read low 1.03 | locus YDL134C, strain PPH21, active compounds read low 1.02 | locus YDL185W, strain tfp1, active compounds read low 0.992 | locus YDL192W, strain arf1, active compounds read low 1.03 | locus YDR001C, strain nth1, active compounds read low 1.02 | locus YDR069C, strain doa4, active compounds read low 1.01 | locus YDR101C, strain arx1, active compounds read low 1.02 | locus YDR137W, strain rgp1, active compounds read low 1.03 | locus YDR159W, strain sac3, active compounds read low 1 | locus YDR162C, strain NBP2, active compounds read low 1.06 | locus YDR195W, strain ref2 0.989 | locus YDR297W, strain sur2, active compounds read low 1.01 | locus YDR318W, strain mcm21, active compounds read low 1.01 | locus YDR334W, strain swr1, active compounds read low 1.01 | locus YDR335W, strain msn5, active compounds read low 1 | locus YDR388W, active compounds read low 1 | locus YDR392W, strain spt3, active compounds read low 0.976 | locus YDR502C, strain sam2, active compounds read low 0.995 | locus YEL003W, strain gim4, active compounds read low 0.999 | locus YEL037C, strain rad23, active compounds read low 1 | locus YEL061C, strain CIN8 (second series), active compounds read low 0.999 | locus YER015W, strain faa2, active compounds read low 1 | locus YER016W, strain bim1, active compounds read low 1 | locus YER110C, active compounds read low 0.992 | locus YER111C, strain swi4, active compounds read low 1 | locus YER155C, strain BEM2 (second series), active compounds read low 1.01 | locus YER155C, strain BEM2, active compounds read low 1.01 | locus YER167W, strain BCK2, active compounds read low 1.02 | locus YFR010W, strain ubp6, active compounds read low 1.01 | locus YGL078C, strain dbp3, active compounds read low 1.01 | locus YGL086W, strain mad1, active compounds read low 1.01 | locus YGL167C, strain pmr1, active compounds read low 1.01 | locus YGL173C, strain kem1, active compounds read low 1.02 | locus YGL227W, strain vid30, active compounds read low 1.01 | locus YGL240W, strain doc1, active compounds read low 1.01 | locus YGL248W, strain PDE1, active compounds read low 1.03 | locus YGL253W, strain hxk2, active compounds read low 1.01 | locus YGR078C, strain PAC10, active compounds read low 1.03 | locus YGR135W, strain pre9, active compounds read low 0.987 | locus YGR252W, strain gcn5, active compounds read low 0.966 | locus YHR013C, strain ard1, active compounds read low 1.02 | locus YHR027C, strain rpn1, active compounds read low 1.02 | locus YHR030C, strain SLT2, active compounds read low 1.02 and 1.01 | locus YHR079C, strain IRE1 (second series), active compounds read low 1 | locus YHR079C, strain IRE1, active compounds read low 1 | locus YHR094C, strain hxt1, active compounds read low 0.999 | locus YHR129C, strain ARP1, active compounds read low 1.02 | locus YHR142W, strain chs7, active compounds read low 1.02 | locus YHR200W, strain rpn10, active compounds read low 0.996 | locus YIL066C, strain RNR3, active compounds read low 1.04 | locus YIL073C, strain SPO22, active compounds read low 1.05 | locus YIL125W, strain kgd1, active compounds read low 1.02 | locus YIR030C, strain dcg1, active compounds read low 1 | locus YJL092W, strain hpr5, active compounds read low 1.02 | locus YJL095W, strain BCK1 (second series), active compounds read low 1.01 | locus YJL095W, strain BCK1, active compounds read low 1.05 and 1.01 | locus YJL115W, strain asf1, active compounds read low 0.997 | locus YJL129C, strain trk1, active compounds read low 1.03 | locus YJL134W, strain LCB3, active compounds read low 1.02 | locus YJL154C, strain vps35, active compounds read low 1 | locus YJL164C, strain tpk1, active compounds read low 1.01 | locus YJL166W, strain qcr8, active compounds read low 1.01 | locus YJL168C, strain set2, active compounds read low 1 | locus YJL187C, strain SWE1 (second series), active compounds read low 1.04 | locus YJL187C, strain SWE1, active compounds read low 1.01 | locus YJR043C, strain POL32, active compounds read low 1.06
